Compounds with a hit are over-represented: about 2.2% of the library has one in this group of screens.
TDP43 rescue: TDP-43 toxicity inhibition in yeast; TDP-43 expressing yeast growth rescue, BacTiter-Glo, 24 h; actives 1.8% (n = 410,000); Potency, µM (highest dose often 46.1 µM), hits mostly activators; note: nearly all actives have a fitted effect of over 50% in size
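In this qHTS, compounds that restore growth of yeast expressing TDP-43 appear as activators. Cells (OD600=0.02, galactose medium, raffinose-pregrown) are incubated with compound 24 hr at 30 deg C and growth is quantified by BacTiter-Glo.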
Mito fusion act: blocks mitochondrial division or promotes mitochondrial fusion | actives 0.23% (n = 320,000) | Potency, µM (highest dose often 46.1 µM), usual class: activators | S. cerevisiae fusion-defective mutant growth rescue, CellTiterGlo 48 h; note: nearly all actives have a fitted effect of over 45% in size
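Read-out: ATP-based luminescence (CellTiterGlo, 10 min ambient) reporting growth of fusion-defective ts yeast after 48 hours at 37C on glycerol/ethanol YPEG medium in the presence of compound.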
FUS suppressor: suppressors of FUS proteinopathy in yeast | S. cerevisiae FUS-expressing, growth rescue, OD600, 24 h | Potency, µM (top dose mostly 76.6 µM), most hits filed as activators | actives 0.24% (n = 390,000); note: nearly all actives have a fitted effect of over 55% in size
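Yeast FUS proteinopathy model; galactose-induced FUS (2%), starting OD 0.005. Cpds in dilution series, 24hr, 30C, 99% humidity. Abs 600 nm growth. Pos ctrl CP55940 (top 92uM final); neg ctrl DMSO.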
Abeta rescue: compounds reversing amyloid beta toxicity in yeast | actives 0.063% (n = 410,000) | AID 1347071 | Potency, µM (top dose mostly 46.1 µM), usual class: activators | yeast expressing A-beta42, growth rescue, OD600, 48 h; response scale: 0% DMSO, 100% iron-clioquinol control; note: nearly all actives have a fitted effect of over 55% in size
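Growth rescue measured by 600 nm absorbance after 48 h yeast culture at 30 C with compound. Values normalized between DMSO and an equimolar ferric chloride plus clioquinol control.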
aSyn yeast inh: inhibitors of alpha-synuclein toxicity in yeast; Yeast expressing alpha-synuclein, growth rescue, BacTiter-Glo, 24 h; Potency, µM (titrated, usually from 46.1 µM), most hits filed as activators; actives 0.14% (n = 370,000); AID 652106; note: nearly all actives have a fitted effect of over 65% in size
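Readout is rescue of growth in alpha-synuclein-expressing yeast, so inhibitors of toxicity appear as activators. Growth after 24 hr at 30 deg C in galactose medium is quantified by luminescence.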
Numbers stand for hits; – = inactive; ? = inconclusive; · = not tested or not shown; [ ] = remark or other dose. Calls come from the whole dose curve; as a rule, active = well fitted curve in the direction sought with a large enough effect; inconclusive = small, poorly fitted or top-dose-only effect, or another doubt; inactive = no such curve, though single readings can be large; an effect the other way counts as inactive or inconclusive.

SMILES	TDP43 rescue	Mito fusion act	FUS suppressor	Abeta rescue	aSyn yeast inh
CC(C)Cc1ccc(C(C)C(=O)Nc2ccc(O)cc2)cc1 (stereo not drawn)	11.2µM	–	–	–	–
O=C(c1cc(F)cc(F)c1)N1CCCC(c2nc(-c3cccs3)no2)C1 (stereo not drawn)	·	·	–	·	·
O=[N+]([O-])c1ccc(NC(=S)N2CCc3ccccc3C2)cc1	25.1µM	?	·	–	?
COc1cc(C)c(S(=O)(=O)NCc2ccc3c(c2)OCO3)cc1C	16µM	–	–	–	?
CC(C)(CC(=O)O)Cc1nc(-c2ccc(Cl)cc2)no1	31.6µM	–	–	–	–
Cc1ccc(C)c2[nH]c(=O)c(CN(Cc3ccco3)C(=O)Nc3ccccc3)cc12	–	14µM	?	–	–
O=[N+]([O-])c1nn(-c2ccc3c(c2)OCCO3)n(O)c1=NCCC1=CCCCC1	14.1µM	–	–	–	–
O=C(Nc1ccc(C(F)(F)F)cc1)C1CCCN(c2cnccn2)C1 (stereo not drawn)	–	·	–	–	·
Cc1ccc(CNC(=O)c2cc(-c3ccc(C)cc3)nc3n[nH]c(-c4cccc([N+](=O)[O-])c4)c23)cc1	–	·	–	–	·
COc1ccc(-n2nc(C(=O)N3CCN(c4cccc(C)c4C)CC3)c3c4ccccc4n(C)c3c2=O)cc1	–	·	–	–	·
COc1ccc(C(=O)Nc2nnc(S(=O)(=O)N3CCCc4ccccc43)s2)cc1	–	·	–	–	·
CCS(=O)(=O)n1nc(-c2ccco2)nc1SC	–	–	–	–	–
NC(=O)CNC(=O)C1CCCc2c1[nH]c1ccc(Cl)cc21 (stereo not drawn)	–	–	–	–	–
CCOC(=O)Nc1cccnc1Sc1ccc(Cl)cc1	–	·	–	–	–
Cc1ccc(-c2noc(C3CCCN(C(=O)c4ccccc4Br)C3)n2)cc1 (stereo not drawn)	13µM	–	–	–	–
O=C(CN1C(=O)CC(c2ccco2)Sc2ccccc21)Nc1ccccc1F (stereo not drawn)	31.6µM	–	–	–	–
COc1ccc(-n2nc([N+](=O)[O-])c(=NCCc3ccccc3)n2O)cc1	13µM	–	·	–	–
CC(C)(C)SCCNC(=O)CN(c1ccc(F)c(Cl)c1)S(C)(=O)=O	–	–	–	–	–
CCc1c(C2(O)CCCCC2)[nH]c2cnccc12	–	–	–	–	–
Cc1ccc(NC(=O)c2ccc(CN3CC(=O)N4CCCCC4C3=O)cc2)cc1C (stereo not drawn)	–	·	–	–	·
CC(=O)NC(=S)NNC(=O)C(c1ccccc1)c1ccccc1	17.8µM	–	–	–	22.4µM
CCOC(=O)c1cnc(NCc2ccccc2)nc1C	7.08µM	–	–	–	·
C#CCN1C(=O)[C@]2(NCCc3c2[nH]c2ccc(OC)cc32)c2cc(F)ccc21	·	·	–	·	·
O=C(Nc1cccs1)Nc1ccc(Br)cc1F	14µM	–	–	–	–
CCOc1ccccc1NC(=O)CN1C(=O)COc2ccc(S(=O)(=O)N3CCCCCC3)cc21	–	·	–	–	·
SMILES	TDP43 rescue	Mito fusion act	FUS suppressor	Abeta rescue	aSyn yeast inh
c1ccc(-c2nnc(N3CCCC3)nc2-c2ccccc2)cc1	18µM	–	–	–	–
COCCNC(=S)NN=C1CCCCC1	–	–	–	–	–
CCOc1ccc(NS(=O)(=O)c2ccc(C(=O)N(C)Cc3cccc(OC)c3OC)cc2)cc1	–	–	22µM	–	–
COc1ccc(NS(=O)(=O)c2cccc3ccccc23)cc1	11.2µM	·	–	–	?
COC(=O)c1ccccc1NC(=O)CN1C(=O)COc2ccccc21	–	·	–	–	–
COc1cccc(C(=O)NCCSCc2c(F)cccc2Cl)c1	11.2µM	–	–	–	–
O=C(Nc1cccc(-c2csc(Nc3ccc(Cl)cc3)n2)c1)c1ccccc1	?	–	?	–	–
CCOC(=O)N1CCN(C(=O)CN2C(=O)/C(=C\c3cccc(OC)c3)SC2=S)CC1	·	·	·	·	–
Cc1cc(-c2n[nH]c(=S)n2N=Cc2ccc(O)cc2)n[nH]1	·	·	–	·	·
Cc1ccc(NC(=O)CCn2nc(C)cc2C)cc1	–	–	–	–	–
O=C(Nc1ccc(Cl)cc1)P(=O)(O)c1ccccc1	18µM	·	–	–	–
CCC(=O)OC1(C)C(=O)C=C2C=C(C3CC3)OC=C2C1=O (stereo not drawn)	?	·	–	–	–
O=C(CCn1c(=O)oc2ccccc21)N(Cc1ccccc1)c1ccccc1	22µM	–	–	–	–
O=C(Nc1cccc(O)c1)c1ccc([N+](=O)[O-])cc1Cl	–	–	–	–	–
O=C1C(=O)N(C2CCN(S(=O)(=O)c3ccccc3)CC2)CCN1Cc1ccccc1	–	·	–	–	·
CCOc1ccc(C(=O)O/N=C(\N)c2ccccn2)cc1OCC	32µM	–	–	–	–
c1ccc2c(c1)OCCOCCOc1ccccc1OCCOCCO2	11µM	?	–	–	–
CNc1ccc(/C=C/c2ccnc3ccccc23)cc1	·	·	·	·	–
C#CCOc1ccc2c(C)cc(=O)oc2c1	20µM	–	–	–	–
COC(=O)C1=NN(C(=O)c2ccccc2)C(O)(c2ccc([N+](=O)[O-])cc2)C1 (stereo not drawn)	–	–	–	–	–
Cc1ccc(-c2nnc(N3CCN(C(=O)COc4cccc(C)c4)CC3)c3ccccc23)cc1	–	12.6µM	–	–	–
COc1ccc2sc(-c3ccccc3OC)c(C#CCCO)c2c1	20µM	–	–	–	–
O=[N+]([O-])c1ccc(/C=N/NC(=S)Nc2ccccc2)o1	–	–	–	–	–
Cn1c2ccccc2c2c(C(=O)N3CCN(c4cccc(Cl)c4)CC3)cn(C3CCCCC3)c(=O)c21	–	·	–	–	·
CCN(CC)c1nc(N)c2c(N)n(-c3ccccc3C)c(=S)c(C#N)c2c1C#N	–	?	28.2µM	–	–
Cc1ccc(CSc2cn(CC(=O)N3CCCCCC3)c3ccccc23)cc1	–	·	–	–	·
